The values that follow come from PubChem BioAssay (NCATS).

Results filed as inconclusive are left out. A call without a number means that no potency is given here. Activity calls are given as the source filed them. Calls come from the whole dose curve; as a rule, active = well fitted cell-killing curve with a large enough effect; inconclusive = small, poorly fitted or top-dose-only effect; inactive = flat fitted curve, though single readings scatter.
Potency is the fitted concentration of half-maximal effect.

This assay is described as follows: Quantitative highthroughput screen to assess conditional lethalithy of P12 Ichikawa cells grown in RPMI1640 with untreated serum (RPMI+s) (AID 1963881). Note: nearly all actives have a fitted effect of over 35% in size. As to conditions: ATP luminescence, 48 h; Potency: viability; series mostly up to 45.8 µM. The source says: Assay Provider: Jason Cantor Ph.D.
Department of Biochemistry
University of Wisconsin-Madison, Madison, WI, USA
Chemical screening studies have identified drug sensitivities across hundreds of cancer cell lines but most putative therapeutics fail to translate. Discovery and development of drug candidates in models that more accurately reflect nutrient levels in human blood is a major challenge. Here we performed high-throughput screens in conventional versus Human Plasma-Like Medium (HPLM) to identify compounds that were "missed" when screening using the artificial culture condition. Sets of conditional anticancer compounds spanned phases of clinical development and included non-oncology drugs were assessed. […] We also traced conditional phenotypes for several chemotherapeutics to availability of HPLM-specific metabolites and confirmed others for compounds whose reported targets are encoded by nonessential genes. Our findings establish generalizable strategies for exploiting conditional lethality in HPLM to reveal therapeutic candidates and mechanisms of action in cancer cells.
Described herein are the results of each viability screens against three cell lines: NOMO1 (an acute myeloid leukemia cell line); P12-Ichikawa (a T-cell acute lymphoblastic leukemia); and SEM (a B-cell ALL). Each assay was screened using 3 different cell culture media: homemade human plasma-Like medium with 10% dialyzed fetal bovine serum (HPLM+ds); RPMI1640 with 10% untreated FBS and 5mM glucose (RPMI+s); and RPMI1640 with 10% dialyzed fetal bovine serum and 5 mM glucose (RPMI+ds).
PROTOCOL TABLE (as described by Inglese J, Shamu CE and Guy RK. 2007)
SEQUENCE No. (e.g., 1, 2, 3, etc.); […] (e.g., Cells, Incubation, Reagent, etc.); VALUE and DESCRIPTION.
1; Cells; 5 uL; white, solid bottom 1536-well Greiner assay plate.
2; Compounds; 23 nL; Kalypsis pin tool (Wako USA) equipped with a 1536-well pin head to transfer to the assay plates.
3; Incubation; 48 hours; 37C incubation.
4; Reagent; 3 uL; CellTiter Glo (Promega).
5; Incubation; 5 min, room temperature
6; Detection; Luminescence, Viewlux PerkinElmer.
NOTES (numbers refer to Sequence numbers above)
1. Briefly, 5 ul of cell reagent was dispensed using a Multidrop Combi Dispenser. The NOMO1 and SEM cells were plated at 500 cells/well and the P12-Ichikawa line at 1000 cells/well.
2. After seeding the cells, 23 nL of MIPE 4.1 library compounds (in DMSO) were added to each plate using a Kalypsys 1536 Pintool dispenser. Bortezomib at final concentration of […] and DMSO were added to each plate as positive and negative controls respectively. For each screen, MIPE 4.1 compounds were added over an eleven-point concentration range […] in 3-fold dilutions.
3. Each plate was covered with a stainless steel gasketed lid to prevent evaporation and incubated for 48 hour at 37C, 95% relative humidity, and 5% CO2.
4-5. Three microliter CellTilter-GloTM luminescent substrate mix (Promega) reagent was added to the assay plate and incubated at room temperature for 5 min.
6. The luminescence signal was measured using a ViewLux (PerkinElmer) multiplate reader with a 2 second exposure time per plate. Data for each compound were normalized as percent viability such that measurements for DMSO and the empty well controls in each plate were defined as 100% and 0%, respectively.
Turning to `O=C(CCCCCCNC(=O)c1cnc(N(c2ccccc2)c2ccccc2)nc1)NO`, the Potency was 7.43 µM (active).

As for `CCOC(=O)[C@H]1O[C@H]1C(=O)N[C@@H](CC(C)C)C(=O)NCCC(C)C`, the Potency entry was “inactive”. In the case of `CN1C(=O)C(Cc2c[nH]c3ccccc23)NC1=S` (stereo not given) it was “inactive”. For `C=C1c2cccc(O)c2C(O)=C2C(=O)[C@@]3(O)C(O)=C(C(N)=O)C(=O)[C@@H](N(C)C)[C@@H]3[C@@H](O)[C@H]12`, the Potency result was “inactive”. In the case of `Cc1c(C)c2c(c(C)c1O)CCC(C)(COc1ccc(CC3SC(=O)NC3=O)cc1)O2` (stereo not given) it was “inactive”; in that of `CCCCc1oc2ccccc2c1C(=O)c1cc(I)c(OCCN(CC)CC)c(I)c1`, “inactive”. To `O=c1cc(-c2cccc3c2Sc2ccccc2S3)oc(N2CCOCC2)c1` belongs “inactive”. To `CC(=O)NC(C)c1ccc(Oc2ccc(OC(C)C)cc2)cc1` (stereo not given) belongs “inactive”. Take `CC(C)c1noc(N2CCC(COc3ccc(-c4ccc(S(C)(=O)=O)cc4)nc3)CC2)n1`: the Potency result is “inactive”. In the case of `CC(C)Nc1cc(C(F)(F)F)cc2nc(NC(=O)c3cccnc3)nn12` it was 2.35 µM (active). `COc1ccc2cc([C@H](C)C(=O)O)ccc2c1`: the Potency result is “inactive”. In the case of `Cc1cccc(Nc2nc(N[C@@H]3CCCC[C@H]3N)ncc2C(N)=O)c1`, the Potency is 3.32 µM (active). As to `CC[C@@]1([C@@H]2O[C@@H]([C@H]3O[C@@](O)(CO)[C@H](C)C[C@H]3C)C[C@H]2C)CC[C@H]([C@]2(C)CC[C@]3(C[C@H](O)[C@@H](C)[C@@H]([C@@H](C)[C@@H](OC)[C@H](C)C(=O)O)O3)O2)O1`, the Potency was 1.44 µM (active). To `CC1(O)CC(c2nc(-c3ccc4ccc(-c5ccccc5)nc4c3)c3c(N)nccn23)C1` (stereo not given) belongs 4.69 µM (active); to `C[C@@]1(C(=O)Nc2ccc(F)nc2)CCCN1c1nc(Nc2cc(C3CC3)[nH]n2)c2cccn2n1`, 2.96 µM (active). `CN1c2cc(O)c(N=NC(N)=O)cc2CC1S(=O)(=O)O` (stereo not given): the Potency result is “inactive”. To `CCNc1cc(NC2CCC(O)CC2)nc(Nc2ccc3c(ccn3Cc3ccccc3)c2)n1` (stereo not given) belongs “inactive”; to `CCNC(=O)[C@H]1O[C@@H](n2cnc3c(N)nc(NCCc4ccc(CCC(=O)O)cc4)nc32)[C@H](O)[C@H]1O`, “inactive”. `C=CC(=O)Nc1cccc(Nc2nc(NC3CCC(N(C)C)CC3)nc3c2ncn3C(C)C)c1` (stereo not given): the Potency is 3.32 µM (active). Consider `O=C(Nc1cccc(Cl)c1)Nc1ncc(CCNc2ncnc3ccsc23)s1`, for which the Potency is 0.418 µM (active). Consider `CNC(=O)c1ccc(C)c(-n2c(C)cc(OCc3ccc(F)cc3F)c(Br)c2=O)c1`, for which the Potency result was “inactive”. In the case of `NS(=O)(=O)OC[C@@H]1C[C@@H](n2ccc3c(N[C@H]4CCc5ccccc54)ncnc32)C[C@H]1O` it was 2.09 µM (active); in that of `COc1cc2nccc(Oc3ccc(NC(=O)C4(C(=O)Nc5ccc(F)cc5)CC4)cc3)c2cc1OC`, 20.9 µM (active); in that of `CCCc1nc(C(C)(C)O)c(C(=O)O)n1Cc1ccc(-c2ccccc2-c2nn[nH]n2)cc1`, “inactive”.

For `C[C@]12C=CC(=O)C=C1CC[C@@H]1[C@@H]2[C@@H](O)C[C@@]2(C)[C@@H]1CC[C@]2(O)C(=O)CO`, the Potency was 6.62 µM (active). As for `O=c1c2ccccc2nc2n1CCc1c-2[nH]c2ccccc12`, the Potency was 13.2 µM (active). In the case of `CN[C@@H]1[C@@H](O)[C@@H](O[C@@H]2[C@@H](O)[C@H](O[C@H]3O[C@H](CN)[C@@H](O)[C@H](O)[C@@H]3O)[C@@H](N)C[C@@H]2NC(=O)[C@@H](O)CN)OC[C@]1(C)O` it was “inactive”. In the case of `NC(CO)C(=O)NNCc1ccc(O)c(O)c1O` (stereo not given) it was 26.4 µM (active). To `CC=C(C)C(=O)O[C@H]1C(C)=C[C@]23C(=O)[C@@H](C=C(CO)[C@@H](O)[C@]12O)[C@H]1[C@@H](C[C@H]3C)C1(C)C` belongs 0.0066 µM (active); to `C=CC[N+]1([C@H]2C[C@H]3[C@@H]4CC[C@H]5C[C@H](O)[C@@H](N6CCOCC6)C[C@]5(C)[C@@H]4CC[C@]3(C)[C@H]2OC(C)=O)CCCC1`, “inactive”. On to `CN1CC(=O)N2C(Cc3c([nH]c4ccccc34)[C@H]2c2ccc3c(c2)OCO3)C1=O` (stereo not given in full), for which the Potency entry is “inactive”. To `O=C(O)CCCCCC(=O)NN=C1CCCC1` belongs “inactive”; to `CC1(C)[C@H](O[C@H]2O[C@H](C(=O)O)[C@@H](O)[C@H](O)[C@H]2O[C@@H]2O[C@H](C(=O)O)[C@@H](O)[C@H](O)[C@H]2O)CC[C@@]2(C)[C@H]1CC[C@]1(C)[C@H]2C(=O)C=C2[C@H]3C[C@@](C)(C(=O)O)CC[C@]3(C)CC[C@]21C`, “inactive”. To `COc1cc([C@@H]2c3cc4c(cc3[C@H](O)[C@H]3COC(=O)[C@@H]23)OCO4)cc(OC)c1OC` belongs 0.372 µM (active); to `O=c1[nH]c(=O)n([C@H]2C[C@@H](O)[C@@H](CO)O2)cc1C(F)(F)F`, 3.72 µM (active). In the case of `CC(C=CC(=O)NO)=C[C@@H](C)C(=O)c1ccc(N(C)C)cc1` it was 1.18 µM (active); in that of `Cc1ccc(C)c(OCCCC(C)(C)C(=O)O)c1`, “inactive”; in that of `CC(C)C[C@@H](N)[C@H](O)C(=O)N[C@H](C(=O)N[C@H](C(=O)N[C@@H](CC(=O)O)C(=O)O)C(C)C)C(C)C`, “inactive”. Regarding `C[C@@H]1[C@H](C)CC[C@]2(C(=O)O)CC[C@]3(C)C(=CC[C@@H]4[C@@]5(C)C[C@@H](O)[C@H](O)[C@@](C)(CO)[C@H]5CC[C@]43C)[C@@H]12`, the Potency result was “inactive”. With `C[C@]12CC[C@H](O)CC1=CC[C@@H]1[C@H]2CC[C@]2(C)C(c3cccnc3)=CC[C@H]12`, the Potency entry is “inactive”.
